According to PubChem BioAssay (NCATS):
Inconclusive results are not listed. Active and inactive are the calls of the source. Calls come from the whole dose curve; as a rule, active = well fitted curve in the direction sought with a large enough effect; inconclusive = small, poorly fitted or top-dose-only effect, or another doubt; inactive = no such curve, though single readings can be large; an effect the other way counts as inactive or inconclusive.

Tests used:
Hek293T = test: Primary qHTS to identify gynecologic anti-cancer compounds using libraries of approved drugs and bioactive compounds (AID 1345084); details: Gynecologic cancer cell panel viability, ATPlite luminescence, 48 h, control line for the selectivity index; series mostly up to 57.5 µM; note: nearly all actives have a fitted effect of over 55% in size
How it was run: (§1)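 In this quantitative HTS, cell killing is estimated from loss of ATP-dependent luciferase light. Cells see five compound concentrations over a 48 h exposure.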

JEG-3 = test: as above; details: Gynecologic cancer cell panel viability, ATPlite luminescence, 48 h; series mostly up to 57.5 µM
How it was run: as §1

OV90 = test: as above; details: Gynecologic cancer cell panel viability, ATPlite luminescence, 48 h; series mostly up to 57.5 µM
How it was run: as §1

PA-1 = test: as above; details: Gynecologic cancer cell panel viability, ATPlite luminescence, 48 h; series mostly up to 57.5 µM
How it was run: as §1

SKOV3 = test: as above; details: Gynecologic cancer cell panel viability, ATPlite luminescence, 48 h; series mostly up to 57.5 µM
How it was run: as §1

Tov-21-G = test: as above; details: Gynecologic cancer cell panel viability, ATPlite luminescence, 48 h; series mostly up to 57.5 µM
How it was run: as §1

Tov112D = test: as above; details: Gynecologic cancer cell panel viability, ATPlite luminescence, 48 h; series mostly up to 57.5 µM
How it was run: as §1

[1] = Drug repurposing screens with cells derived from glioblastoma tumor samples (AID 1345199); details: GBM patient neurospheres viability, ATP luminescence, 48 h; note: nearly all actives have a fitted effect of over 40% in size; note: potency is the fitted concentration of half-maximal effect
How it was run: (§2)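 Primary testing used CD133+ neurospheres from four GBM patients, seven concentrations, 48 h exposure and ATP-based viability; confirmation added three slower-growing patient lines.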

astro = test: as above; details: viability, ATP luminescence, 48 h; series mostly up to 45.9 µM
How it was run: as §2

[2] = at 46.1 µM (top of the series), tumour line C
[3] = at 45.9 µM (top of the series), tumour line B
[4] = at 45.9 µM (top of the series), tumour line D
[5] = at 46 µM (top of the series), tumour line A
% is set by controls: 0 for no effect and ±100 for the full control effect.

COc1ccc([C@@H]2Sc3ccccc3N(CCN(C)C)C(=O)[C@@H]2OC(C)=O)cc1
inactive: Potency (Hek293T) | Potency (JEG-3) | Potency (OV90) | Potency (PA-1) | Potency (SKOV3) | Potency (Tov-21-G) | Potency (Tov112D) | activity, negative = cell killing [1, 2] -13.9%

Cc1ccc(/C(=C\CN2CCCC2)c2ccccn2)cc1
active: Potency ([1]; tumour line A) 17.8 µM
inactive: Potency (Hek293T) | Potency (JEG-3) | Potency (OV90) | Potency (PA-1) | Potency (SKOV3) | Potency (Tov-21-G) | Potency (Tov112D) | activity, negative = cell killing [1, 3] -22.4% | activity, negative = cell killing [1, 4] -28.9% | activity, negative = cell killing [1, 2] 0.541%

O=C(O)CCCCCCCC(=O)O
inactive: Potency (Hek293T) | Potency (JEG-3) | Potency (OV90) | Potency (PA-1) | Potency (SKOV3) | Potency (Tov-21-G) | Potency (Tov112D) | activity, negative = cell killing [1, 3] -8.57% | activity, negative = cell killing [1, 4] -5.03% | activity, negative = cell killing [1, 2] -6.63%

O=C(O)CN(CCOCCOCCN(CC(=O)O)CC(=O)O)CC(=O)O
inactive: activity change, negative = cytotoxicity (Hek293T) -0.823% [at 0.462 µM] | activity change, negative = cytotoxicity (JEG-3) -5.11% [at 0.462 µM] | activity change, negative = cytotoxicity (OV90) 2.64% [at 0.462 µM] | activity change, negative = cytotoxicity (PA-1) -1.54% [at 0.462 µM] | activity change, negative = cytotoxicity (SKOV3) 17.7% [at 0.462 µM] | activity change, negative = cytotoxicity (Tov-21-G) 1.63% [at 0.462 µM] | activity change, negative = cytotoxicity (Tov112D) 6.01% [at 0.462 µM] | activity, negative = cell killing [1, 3] -21% | activity, negative = cell killing [1, 4] -7% | activity, negative = cell killing [1, 5] -22.8% | activity, negative = cell killing [1, 2] 4.28% | Potency (astro)

CCCCCN(CCCCC)C(=O)C(CCC(=O)O)NC(=O)c1ccc(Cl)c(Cl)c1 (stereo not given)
inactive: Potency (Hek293T) | Potency (JEG-3) | Potency (OV90) | Potency (PA-1) | Potency (SKOV3) | Potency (Tov-21-G) | Potency (Tov112D) | activity, negative = cell killing [1, 3] -4.86% | activity, negative = cell killing [1, 4] -12.8% | activity, negative = cell killing [1, 2] -26.2%

O=C(CCNNC(=O)c1ccncc1)NCc1ccccc1
inactive: Potency (Hek293T) | Potency (JEG-3) | Potency (OV90) | Potency (PA-1) | Potency (SKOV3) | Potency (Tov-21-G) | Potency (Tov112D) | activity, negative = cell killing [1, 3] -4.66% | activity, negative = cell killing [1, 4] -5.12% | activity, negative = cell killing [1, 5] -24.8% | activity, negative = cell killing [1, 2] 1.75% | Potency (astro)

CCCCNC(=O)NS(=O)(=O)c1ccc(C)cc1
inactive: Potency (Hek293T) | Potency (JEG-3) | Potency (OV90) | Potency (PA-1) | Potency (SKOV3) | Potency (Tov-21-G) | Potency (Tov112D) | activity, negative = cell killing [1, 3] -7.32% | activity, negative = cell killing [1, 4] -11.9% | activity, negative = cell killing [1, 5] -4.33% | activity, negative = cell killing [1, 2] 8.27% | Potency (astro)

CCOC(=O)C1=C(C)NC(C)=C(C(=O)OC)C1c1cccc([N+](=O)[O-])c1 (stereo not given)
active: Potency ([1]; tumour line A) 11.2 µM
inactive: Potency (Hek293T) | Potency (JEG-3) | Potency (OV90) | Potency (PA-1) | Potency (SKOV3) | Potency (Tov-21-G) | Potency (Tov112D) | activity, negative = cell killing [1, 3] 3.31% | activity, negative = cell killing [1, 4] -28.4% | activity, negative = cell killing [1, 2] -23.9%

Cc1ccc(Cl)c(Nc2ccccc2C(=O)O)c1Cl
inactive: Potency (Hek293T) | Potency (JEG-3) | Potency (OV90) | Potency (PA-1) | Potency (SKOV3) | Potency (Tov-21-G) | Potency (Tov112D) | activity, negative = cell killing [1, 3] -5.7% | activity, negative = cell killing [1, 4] -0.35% | activity, negative = cell killing [1, 5] -28.2% | activity, negative = cell killing [1, 2] -24.9%

COC(=O)[C@H]1[C@H]2C[C@@H]3c4[nH]c5cc(OC)ccc5c4CCN3C[C@H]2C[C@@H](OC(=O)c2cc(OC)c(OC)c(OC)c2)[C@@H]1OC
active: Potency ([1]; tumour line A) 5.01 µM
inactive: Potency (Hek293T) | Potency (JEG-3) | Potency (OV90) | Potency (PA-1) | Potency (SKOV3) | Potency (Tov-21-G) | Potency (Tov112D) | activity, negative = cell killing [1, 3] -27.8%

C[N+](C)(C)CCOC(N)=O
inactive: Potency (Hek293T) | Potency (JEG-3) | Potency (OV90) | Potency (PA-1) | Potency (SKOV3) | Potency (Tov-21-G) | Potency (Tov112D) | activity, negative = cell killing [1, 3] -5.35% | activity, negative = cell killing [1, 4] -11.4% | activity, negative = cell killing [1, 2] -0.881%

CCOC(=O)C1=C(C)NC(C)=C(C(=O)OC)C1c1cccc(Cl)c1Cl (stereo not given)
inactive: Potency (Hek293T) | Potency (JEG-3) | Potency (OV90) | Potency (PA-1) | Potency (SKOV3) | Potency (Tov-21-G) | Potency (Tov112D) | activity, negative = cell killing [1, 3] -16.5%
active: Potency ([1]; tumour line A) 12.6 µM

COC(=O)[C@@H](N)Cc1ccc(O)c(O)c1
inactive: Potency (Hek293T) | Potency (JEG-3) | Potency (OV90) | Potency (PA-1) | Potency (SKOV3) | Potency (Tov-21-G) | Potency (Tov112D)

CC(=O)Oc1cc(C(C)C)c(OCCN(C)C)cc1C
inactive: Potency (Hek293T) | Potency (JEG-3) | Potency (OV90) | Potency (PA-1) | Potency (SKOV3) | Potency (Tov-21-G) | Potency (Tov112D) | activity, negative = cell killing ([1]; at 20 µM (top of the series), tumour line C) -2.72% | activity, negative = cell killing ([1]; at 21.2 µM (top of the series), tumour line B) -4.22% | activity, negative = cell killing ([1]; at 21.2 µM (top of the series), tumour line D) -2.65% | activity, negative = cell killing ([1]; at 21.3 µM (top of the series), tumour line A) -22.5% | Potency (astro)

O=c1[nH]c(=O)n([C@H]2C[C@H](O)[C@@H](CO)O2)cc1Br
inactive: Potency (Hek293T) | Potency (JEG-3) | Potency (OV90) | Potency (PA-1) | Potency (SKOV3) | Potency (Tov-21-G) | Potency (Tov112D) | activity, negative = cell killing [1, 3] -18.1% | activity, negative = cell killing [1, 4] 7.04% | activity, negative = cell killing [1, 2] -12.6%

NS(=O)(=O)c1cc2c(cc1Cl)NC(C1CC3C=CC1C3)NS2(=O)=O (stereo not given)
inactive: Potency (Hek293T) | Potency (JEG-3) | Potency (OV90) | Potency (PA-1) | Potency (SKOV3) | Potency (Tov-21-G) | Potency (Tov112D) | activity, negative = cell killing [1, 3] 0.786% | activity, negative = cell killing [1, 4] 7.03% | activity, negative = cell killing [1, 5] -11.5% | activity, negative = cell killing [1, 2] -5.22%
